{"source": "PubChem BioAssay (NCATS)", "note": "Records with an inconclusive call do not appear. Calls of active or inactive are those of the source. The call rests on the fitted dose curve; in most records, active means well fitted curve in the direction sought with a large enough effect; inconclusive means small, poorly fitted or top-dose-only effect, or another doubt; inactive means no such curve, though single readings can be large or run the other way. On the % scale 0 is the no-effect control and ±100 the full control effect.", "data": [{"biological_target": "Ferritin light chain (Equus caballus) (UniProt P02791)", "sequence (P02791 2-175 limits assumed)": "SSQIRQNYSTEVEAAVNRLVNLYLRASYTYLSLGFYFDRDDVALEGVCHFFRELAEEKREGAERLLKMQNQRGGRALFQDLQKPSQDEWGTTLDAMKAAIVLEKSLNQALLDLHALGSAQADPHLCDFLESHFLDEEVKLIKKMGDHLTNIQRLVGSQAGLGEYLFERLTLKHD", "assay": "qHTS Validation Assay for Identification of Novel General Anesthetics (AID 2323)", "details": "horse apoferritin, anesthetic-site fluorescent probe displacement; series mostly up to 76.9 µM; activity change, negative = inhibition: at the top concentration", "source_text": "Source: NIH Chemical Genomics Center [NCGC]\nAssay Submitter: Roderic Eckenhoff, University of Pennsylvania\nScreening Center PI: Christopher P. Austin, NIH\nProbe Development: NIH Chemical Genomics Center [NCGC]\nAnesthetic development has remained a largely empirical process. There are growing concerns about the cognitive effects of known general anesthetics and acceleration of the onset of neurodegenerative disease. The compounds' toxicity and multiple specific binding targets in the mammalian brain [4] has made them less attractive as drug leads. In this assay, a GABAergic mimetic model system, apoferritin and a profluorescent 1-aminoanthracene ligand (1-AMA), was used to construct a competitive binding assay for identification of novel general anesthetics. The assay was validated for 1-AMA using other known anesthetics, such as isoflurane (CID:3763) and propofol (CID: 4943), [6].\n[1] S.L. Bianchi, T. Tran, C. Liu, S. Lin, Y. Li, J.M. Keller, R.G. Eckenhoff, and M.F. Eckenhoff, Brain and behavior changes in 12-month-old Tg2576 and nontransgenic mice exposed to anesthetics. Neurobiol Aging 29 (2008) 1002-10.\n[2] Z. Xie, Y. Dong, U. Maeda, R.D. Moir, W. Xia, D.J. Culley, G. Crosby, and R.E. Tanzi, The inhalation anesthetic isoflurane induces a vicious cycle of apoptosis and amyloid beta-protein accumulation. J Neurosci 27 (2007) 1247-54.\n[3] P. Honegger, and J.M. Matthieu, Selective toxicity of the general anesthetic propofol for GABAergic neurons in rat brain cell cultures. J Neurosci Res 45 (1996) 631-6.\n[4] M.F. Eckenhoff, K. Chan, and R.G. Eckenhoff, Multiple specific binding targets for inhaled anesthetics in the mammalian brain. J Pharmacol Exp Ther 300 (2002) 172-9.\n[5] C.A. Butts, J. Xi, G. Brannigan, A.A. Saad, S.P. Venkatachalan, R.A. Pearce, M.L. Klein, R.G. Eckenhoff, and I.J. Dmochowski, Identification of a fluorescent general anesthetic, 1-aminoanthracene. Proc Natl Acad Sci U S A 106 (2009) 6501-6.\n[6] W.A. Lea, J. Xi, A. Jadhav, L. Lu, C.P. Austin, A. Simeonov, and R.G. Eckenhoff, A high-throughput approach for identification of novel general anesthetics. PLoS One 4 (2009) e7150.\nThree uL of reagents (free 1-AMA (50% saturated solution of 1-aminoanthracene\nin PBS) in columns 3, 4 as negative control and 1-AMA/apoferritin mixture (10 uM horse-spleen apoferritin in 50% saturated 1-aminoanthracene in PBS) in columns 1, 2, 5-48) was dispensed into 1536-well Greiner black assay plates. Compounds (23 nL) were transferred via Kalypsys pintool equipped with 1,536-pin array (10 nL slotted pins, V&P Scientific, San Diego, CA). Titration of the positive control, propofol, were delivered via pin transfer from separate control plates to the 2nd column of each assay plate. The starting concentration of the control, dissolved in DMSO, was at 160 mM, followed by two-fold dilution points in duplicate, for a total of 16 concentrations. The plates were incubated for 10 min at room temperature, and then read on an EnVision HTS multilabel reader (Perkin-Elmer, Waltham, MA) (end point read, 3 min/plate) using Fura2 BFP excitation filter (380 nm, bandwidth 10 nm) and fluorescein emission filter (535 nm, bandwidth 25 nm) set. A LANCE/DELFIA dichroic mirror with a cutoff wavelength at 400 nm was used to maximize signal accuracy and strength. Vehicle-only plates, with DMSO being pin-transferred to the entire column 5-48 compound area, were inserted uniformly at the beginning and the end of each library in order to monitor for and record any shifts in the background. Activity was computed as the normalized fluorescence response relative to free 1-AMA and 1-AMA/apoferritin complex values. Concentration-effect relationships were derived by using curve fitting algorithms developed in-house (http://ncgc.nih.gov/pub/openhts/). A four parameter Hill equation was fitted to the concentration-response data by minimizing the residual error between the modeled and observed responses.", "values": [{"compound": "COc1cc(N)c(Cl)cc1C(=O)OCCN1CCCCC1", "activity change, negative = inhibition": "-2.1% (inactive)"}, {"compound": "O=C(O)Cc1c[nH]c2ccc(O)cc12", "activity change, negative = inhibition": "-12% (inactive)"}, {"compound": "O=C(O)[C@H]1NCCC[C@H]1C(=O)O", "activity change, negative = inhibition": "-0.202% (inactive)"}, {"compound": "NCCCCN=C(N)N", "activity change, negative = inhibition": "-5.4% (inactive)"}, {"compound": "N=C(N)c1ccc(OCCCCCOc2ccc(C(=N)N)cc2)cc1", "note": "(tested in a mixture with another compound)", "activity change, negative = inhibition": "-16.8% (inactive)"}, {"compound": "Nc1ncnc2c1ncn2C1CCCO1", "note": "(stereo not given)", "activity change, negative = inhibition": "4.07% (inactive)"}, {"compound": "Cn1cc(C(F)(F)F)nc1-c1ccc(OCC(O)CNCCOc2ccc(O)c(C(N)=O)c2)cc1", "note": "(stereo not given)", "activity change, negative = inhibition": "75.4% (inactive)"}, {"compound": "CC1=C(C(=O)O)N2C(=O)[C@@H](NC(=O)C(N)C3=CCC=CC3)[C@H]2SC1", "note": "(stereo not given in full)", "activity change, negative = inhibition": "9.75% (inactive)"}, {"compound": "O=C(O)C1=CC(=C(c2ccc(O)c(C(=O)O)c2)c2ccc(O)c(C(=O)O)c2)C=CC1=O", "activity change, negative = inhibition": "49.5% (inactive)"}, {"compound": "O=c1[nH]c(=O)c2nc3ccccc3nc2[nH]1", "activity change, negative = inhibition": "305% (inactive)"}, {"compound": "Cc1ccccc1/C=C/C1=NCCN1", "activity change, negative = inhibition": "-8.46% (inactive)"}, {"compound": "O=C(O)/C=C/c1cnc[nH]1", "activity change, negative = inhibition": "-4.33% (inactive)"}, {"compound": "O=C(O)C1CCNCC1", "activity change, negative = inhibition": "218% (inactive)"}, {"compound": "N#Cc1cc2nc(O)c(O)nc2cc1[N+](=O)[O-]", "activity change, negative = inhibition": "324% (inactive)"}, {"compound": "O=C(O)C1CN(CCCP(=O)(O)O)CCN1", "note": "(stereo not given)", "activity change, negative = inhibition": "18.1% (inactive)"}, {"compound": "COc1ccc2c(c1)CCC1C2CC[C@@]2(C)C1CC[C@@H]2NCCCCCCN1C(=O)C=CC1=O", "note": "(stereo not given in full)", "activity change, negative = inhibition": "-4.31% (inactive)"}, {"compound": "O=C1OC(=O)C2C3CCC(O3)C12", "note": "(stereo not given)", "activity change, negative = inhibition": "-4.44% (inactive)"}, {"compound": "O=S(=O)(c1cccc2c(Cl)cccc12)N1CCCNCC1", "activity change, negative = inhibition": "-12.8% (inactive)"}, {"compound": "CC(N)=O", "activity change, negative = inhibition": "0.308% (inactive)"}, {"compound": "Nc1ccc(CCNc2ncnc3c2ncn3C2OC(CO)C(O)C2O)cc1", "note": "(stereo not given)", "activity change, negative = inhibition": "-6.73% (inactive)"}, {"compound": "Cc1cccc(C(=O)NCN2CCN(c3ccccc3C#N)CC2)c1", "activity change, negative = inhibition": "-2.33% (inactive)"}, {"compound": "Nc1ccc(N2C(=O)c3ccccc3C2=O)c(Cl)c1", "activity change, negative = inhibition": "0.453% (inactive)"}, {"compound": "COc1ccc(C(=O)NCc2cccnc2)cc1C(=O)NCc1cccnc1", "activity change, negative = inhibition": "1.47% (inactive)"}, {"compound": "CC(=O)[C@H]1CCC2C3CC=C4C[C@@H](OS(=O)(=O)O)CC[C@]4(C)C3CC[C@@]21C", "note": "(stereo not given in full)", "activity change, negative = inhibition": "-3.36% (inactive)"}, {"compound": "COC(=O)C(N)Cc1ccc(Cl)cc1", "note": "(stereo not given)", "activity change, negative = inhibition": "-4.48% (inactive)"}, {"compound": "N=C(N)c1ccccc1", "activity change, negative = inhibition": "-0.563% (inactive)"}, {"compound": "NC(=O)c1ccccc1", "activity change, negative = inhibition": "-9.13% (inactive)"}, {"compound": "C=CC1(C)CC(=O)C2(O)C(C)(O1)C(OC(C)=O)C(O)C1C(C)(C)CCC(O)C12C", "note": "(stereo not given)", "activity change, negative = inhibition": "-4.91% (inactive)"}, {"compound": "CN1C2CCC1CC(OC(c1ccccc1)c1ccccc1)C2", "note": "(stereo not given)", "activity change, negative = inhibition": "-10.9% (inactive)"}, {"compound": "O=[N+]([O-])c1cccc2cn[nH]c12", "activity change, negative = inhibition": "-15.4% (inactive)"}, {"compound": "O=C1C2C=CC=CC2=NC(=S)N1CCN1CCC(=C(c2ccc(F)cc2)c2ccc(F)cc2)CC1", "note": "(stereo not given)", "activity change, negative = inhibition": "20.1% (inactive)"}, {"compound": "CCC(=O)N1CCN(C(=O)c2ccccc2)CC1", "activity change, negative = inhibition": "-5.5% (inactive)"}, {"compound": "CNC(=O)c1cc2c(cn1)[nH]c1ccccc12", "activity change, negative = inhibition": "69.5% (inactive)"}, {"compound": "NOCC(=O)O", "activity change, negative = inhibition": "-3.94% (inactive)"}, {"compound": "CCCCCC(O)CCCC(=O)O", "note": "(stereo not given)", "activity change, negative = inhibition": "-6.65% (inactive)"}, {"compound": "Cn1cc(C(=O)OCC2CCN(CCNS(C)(=O)=O)CC2)c2ccccc21", "activity change, negative = inhibition": "-3.71% (inactive)"}, {"compound": "CC[C@@H]1Cc2cc(O)ccc2C2=C1c1ccc(O)cc1C[C@H]2CC", "activity change, negative = inhibition": "388% (inactive)"}, {"compound": "NC1C=CC=C(C(=O)O)C1", "note": "(stereo not given)", "activity change, negative = inhibition": "-2.39% (inactive)"}, {"compound": "O=c1ccc2c(OCCCCc3ccccc3)c3ccoc3cc2o1", "activity change, negative = inhibition": "17.6% (inactive)"}, {"compound": "O=C(O)Cc1ccc(O)c(O)c1", "activity change, negative = inhibition": "-11.9% (inactive)"}]}]}
